# Assay outcomes deposited in PubChem by National Center for Advancing Translational Sciences (NCATS).
# Lassa entry inh – qHTS for Inhibitors of binding or entry into cells for Lassa Virus; hit rate 1.2% among 300,000; Potency, µM (highest dose often 37.9 µM), most hits filed as inhibitors; Lassa virus pseudotype entry inhibition, cell reporter; calls by dose curve; tested in HEK293 cells; further: nearly all actives have a fitted effect of over 50% in size
# Marburg entry inh – qHTS for inhibitors of binding or entry into cells for Marburg Virus. hit rate 1.8% among 300,000. Marburg virus pseudotyped entry inhibition, cell reporter. Potency, µM (titrated, usually from 37.8 µM), hits mostly inhibitors. AID 540276, 2011; calls by dose curve; tested in HEK293 cells
# HCV inh – qHTS Assay for Inhibitors of Hepatitis C Virus (HCV) | Huh7.5.1 HCVcc-Cre infection, luciferase reporter, 44 h | Potency, µM (doses to about 41.8 µM), actives largely listed as inhibitors | hit rate 3.4% among 340,000 | AID 651820, 2012; active means well fitted inhibition curve with a large enough effect; inconclusive means small, poorly fitted or top-dose-only effect, or another doubt; inactive means no such curve, though single readings can be large or run the other way
#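 A cell-based infection assay in which seeded cells (1,000 per well) receive test compound after 4 h, are inoculated with HCVcc-Cre at approximately 0.5 moi, and are incubated 44 h before luminescence detection.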
# HCMV antiviral – qHTS Assay for inhibitors of the human cytomegalovirus (HCMV); AID 1259415, 2018; HFF cells, HCMV-luciferase reporter, 72 h; stronger effect = lower value; activity change, negative = inhibition, % at 57.5 µM; hit rate 4.5% among 410,000; in the data active means activity change below about -60%; inconclusive means no clear call, values can overlap the other calls; inactive means above about -39%
#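 After 16 h attachment at 37C, HFF cells received test compound and HCMV-luciferase (1 PFU/cell); reporter luminescence read 72 h later, data normalized against buffer-only and known inhibitor Salinomycin.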
# FMDV inh – High Throughput Screening for Foot and Mouth Disease Virus Antivirals; Potency, µM (titrated, usually from 57.9 µM), usual class: inhibitors; hit rate 1.2% among 410,000; FMDV antiviral cell-based qHTS; calls by dose curve; tested in HEK293T cells; further: read-out not given here; nearly all actives have a fitted effect of over 45% in size
# Numbers stand for hits; 0 = inactive; ? = inconclusive; - = no result given; + = active, no number; ! = not active in a repeat. Hits are enriched below; roughly 7.9% of the tested compounds scored in any of these assays.
SMILES,Lassa entry inh,Marburg entry inh,HCV inh,HCMV antiviral,FMDV inh
O=C(O)c1cn(-c2ccccc2)nc1-c1ccncc1,0,0,0,0,0
O=C(Cn1cnc2c(NCc3ccccc3)ncnc21)N1CCN(c2ccccn2)CC1,-,0,0,0,0
Cc1nn(C(=O)CCCC(=O)NCc2ccccc2)c2ccccc12,-,-,22.4µM,0,0
CCC(=O)Oc1ccc(C2Nc3ccccc3-c3nnc(SC)nc3O2)cc1 (stereo not drawn),0,0,-,0,0
O=C(Nc1cccnc1)c1ccc(NC(=O)c2ccco2)cc1,0,0,0,-103,0
CCc1ccc(NC(=O)Cn2c(=O)n(CCCC(=O)NCCc3ccc(OC)c(OC)c3)c(=O)c3ccccc32)cc1,0,0,-,0,0
Cc1ccc(Nc2c(-c3ccccn3)nc3cccc(C)n23)cc1,-,-,6.3µM,0,?
CCC(CC)C(=O)c1c[nH]c(C(=O)NCc2ccccc2OC)c1,-,-,0,0,40µM
COc1ccc(NC(=O)C2CCCN(C(=O)c3ccc(Cl)cc3)C2)cc1Cl (stereo not drawn),-,-,?,-73,0
O=C1NC(=O)N(Cc2ccccc2)C(=O)/C1=C/C=C/c1ccco1,-,-,?,0,13µM
CCOc1ccc(/C=C/C(O)=C2/C(=O)N(C)C3(C)CC2c2ccccc2O3)cc1OC (stereo not drawn),3.5µM,?,?,-98,?
Cc1nn(C(=O)c2ccccc2)c(C)c1S(=O)(=O)N1CCCCCC1,0,-,-,0,0
CCOC(=O)Cn1c(C)cc(=O)c2ccccc21,0,0,0,0,?
O=S(=O)(c1ccccc1)c1nnn2c1nc(NCc1ccccc1)c1cc(Cl)ccc12,-,?,-,0,0
COC(=O)c1cn(-c2ccccc2)nc1-c1ccccc1,0,0,11µM,0,0
O=C(Nc1cccnc1)c1ccco1,0,0,0,-82,-
Cc1ccc(Nc2nc(C(=O)N3CCC(C(=O)NCc4ccccc4)CC3)cs2)cc1,-,0,?,0,0
COc1ccc(-n2c(=O)c3ccc(C(=O)NCc4ccc(C)cc4)cc3n(CC(=O)Nc3ccc(F)cc3)c2=O)cc1,0,?,-,0,0
Cc1nc2ccccc2n1CC(=O)NN,-,-,0,?,0
CCc1c(C)nc2cc(-c3ccc(OC)c(OC)c3)nn2c1N1CCCC1,?,?,1.8µM,?,-
CCSc1ccc(C(=O)Nc2ccc(Br)cn2)cc1[N+](=O)[O-],-,-,?,0,0
Cc1ccc(NC(=S)N(Cc2cccs2)Cc2cc3cc(C)ccc3[nH]c2=O)cc1,7.1µM,4.5µM,0,0,0
CC(=O)OC1(C(C)=O)CCC2C3CC4OC45CC(O)CCC5(C)C3CCC21C (stereo not drawn),0,?,0,0,0
Cc1cc(/C=C2/SC(=S)N(c3cccc(C(F)(F)F)c3)C2=O)c(C)n1-c1cccnc1,?,?,1.58µM,-,?
Cc1cc(C)c(CN2CCN(C(=O)Cn3cnc4c(NCc5ccccc5)ncnc43)CC2)c(C)c1,-,-,?,0,8.9µM
SMILES,Lassa entry inh,Marburg entry inh,HCV inh,HCMV antiviral,FMDV inh
Cc1cccc(N2CCN(C(=O)CS(=O)(=O)Cc3nc(-c4ccccc4C)oc3C)CC2C)c1 (stereo not drawn),0,?,-,?,?
O=c1cc(-c2ccccc2)n2c(SCc3cccc([N+](=O)[O-])c3)nnc2[nH]1,0,-,-,0,0
COc1ccc(-c2c(C)nn3c(N4CCOCC4)cc(C)nc23)cc1OC,0,0,0,0,0
CCc1ccc(N2CCn3c2nc2c3c(=O)n(C/C=C/c3ccccc3)c(=O)n2C)cc1,0,-,-,0,0
Cc1ccc(Nc2c(-c3ccccn3)nc3ccc(Br)cn23)cc1,0,0,-,0,0
Cc1ccc(NC(=O)C2(C)Cc3ccccc3C(=O)O2)cc1 (stereo not drawn),-,-,0,-60,0
Cc1oc(-c2ccccc2F)nc1CS(=O)(=O)CC(=O)N1CCOCC1,-,-,0,0,0
CC(C)c1ccc(N2C(=O)NC(=O)/C(=C\C=C\c3ccco3)C2=O)cc1,?,?,?,-95,?
O=C1CN(C(=O)COc2ccc(Cl)cc2)C(c2ccc(F)cc2)c2cc(Cl)ccc2N1 (stereo not drawn),?,?,-,0,0
O=c1c2ccccc2cnn1-c1nc2ccccc2[nH]1,0.33µM,0.29µM,0,-92,1.8µM
O=C(Cn1c(=O)nc(-c2ccccc2)c2cc(Cl)ccc21)NCc1ccccc1,0,-,-,?,14.1µM
CCN1CCc2c(sc(NC(=O)c3ccc(S(=O)(=O)N(CC)c4ccccc4)cc3)c2C(N)=O)C1,?,?,?,0,25µM
Cc1cc(=O)c2ccccc2n1CC(=O)NCc1ccccc1,?,10.3µM,?,-71.1,?
CCc1nn(CC(=O)NCc2ccccc2)c(=O)c2cccn12,11.2µM,?,-,0,0
O=C(OCn1nnc2ccccc2c1=O)c1cn(-c2ccccc2)nc1-c1cccnc1,0,0,10µM,0,?
COc1ccccc1NC(=O)CSc1nnc2c3ccccc3n(C(C)C)c2n1,?,?,-,-60.9,?
Cc1nc2ccccc2n1CC(=O)NCc1ccccc1,0,?,0,-78.9,?
COc1cc(C2C(=O)N(C3CCCCC3)CC(=O)N2CCc2ccccc2)ccc1OC(C)C (stereo not drawn),0,-,-,0,0
CCC1CCCCN1C(=O)CSc1nc(N)cc(N)n1 (stereo not drawn),-,-,0,-65,0
CCS(=O)(=O)Nc1cc(C(=O)N2CCCN(C=O)CC2)c2c(c1)nc(-c1ccccc1)n2C,-,-,-,-,0
COc1ccc(NC(=O)c2cc(-c3ccncc3)nc3ccc(Br)cc23)cc1OC,0,?,13µM,-90,0
COc1ccc(CNC(=O)C2CCN(S(=O)(=O)N3CCCC3)CC2)cc1,-,-,0,+,0
COc1ccc(C(=O)NC(=S)N2CCOCC2)cc1OC,-,-,0,0,0
C[C@@H](c1ccccc1)N1C(=O)[C@@H]2[C@H]3[C@H](O)[C@H](O)CC(=NOC[C@@H](O)COCc4ccco4)[C@H]3CC[C@H]2C1=O,-,0,-,-,-
CCc1ccc(Sc2cc(C(=O)NCCCN3CCCC(C)C3)c3ccccc3n2)cc1 (stereo not drawn),?,-,-,-60.5,0
SMILES,Lassa entry inh,Marburg entry inh,HCV inh,HCMV antiviral,FMDV inh
COc1ccc(-c2c(C)nn3c(N4CCCCCC4)cc(C)nc23)cc1OC,0,?,11µM,-61,0
COC(=O)C1=C(C(=O)OC)[C@@H]2Nc3ccccc3[C@@]23C[C@@H](C(=O)OC)N(C(=O)NC(C)(C)C)C3=N1,-,0,-,-,-
Cc1cc(C)c(CN2CCN(C(=O)Cn3ccc(N)nc3=O)CC2)c(C)c1,-,-,0,0,0
CC(=O)OC1CCC2(C)C3CCC4(C)C(C(C)=O)CCC4C3CC3OC32C1 (stereo not drawn),0,0,0,-61.1,0
CCc1ccccc1NC(=O)CN1C(=O)COc2ccc(S(=O)(=O)N3CCCCCC3)cc21,0,-,-,0,0
CCN(CC)C(=O)c1sc2c(c1C)c(=O)n(CCc1ccccc1)c(=O)n2Cc1cc(C)ccc1C,?,-,-,0,0
O=C1c2ccccc2C(=O)c2c1ccc(O)c2O,-,-,0,0,0
CCN1CCC(O)(/C=C/c2ccc(C(C)C)cc2)C(C(=O)/C=C/c2ccc(C(C)C)cc2)C1 (stereo not drawn),14µM,?,7.9µM,-61,32µM
COc1ccc(NC(=O)Cn2c(C)cc(=O)c3ccccc32)cc1,?,?,7.08µM,-79.8,?
